In the supplement of paper PMC11417369:
The full ranking holds about 25,000 sequences; the median of “ln(normalized median fluorescence intensity)” is about 9.3, and the highest 2% start at about 10. This is one part of a sample in which the highest values are shown more often than they occur.

tested on: PF3D7_0420300 AP2 domain 1 (GST-tagged); test: gcPBM binding intensity (ln(normalized median fluorescence intensity)); higher = stronger DNA binding
Procedure, shortened: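 Alexa488 anti-GST antibody, scanned at 488 nm, detected GST-tagged P. falciparum DNA-binding domains that had been expressed in E. coli and incubated for 1 h on an Agilent 4 × 180k array. The array carried primer-extended double-stranded 36-bp intergenic genomic probes and negative controls. Binding intensity is the highest Masliner-normalised natural-log median intensity across replicate spots of either orientation of each probe.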

Sequence	gcPBM binding intensity (ln)
TACAAAAATATATAAACACACAAATATAATATATAT [CACACA_site2942]	9.74
GTGTTTTTATGTGAATGTACATATTTACTATCACAC [XGTACX_site2388]	9.56
CATATATAAAAAAACACACACATATATATATATATA [CACACA_site1195]	9.63
AAGTGCATATTATTCACACATAATAATTGTATACCT [CACACA_site5965]	9.34
AATAAATAAATAAATATATATATATATATATATATA [CACACA_negctrl_site708]	8.86
ATTTACATTCACTTATGTACTTATATAATTTTATTT [XGTACX_site8150]	9.54
TACATACATACATACATACACACATATATATATATA [CACACA_site1996]	9.45
AGCAGTCGACAGGACAGTACACAGTAGCCAGGAAAT [XGTACX_site4929]	9.32
TGCTTATATCTTATAATATTTATACATCATAATAAG [CACACA_negctrl_site629]	9.17
ATATTGTAAGTAAACACACACACATCTATAGGTATA [CACACA_site6462]	9.96
TTTCTTATATAAGTGTACTAAAATATATATATGCAA [GTGCAC_negctrl_site546]	9
CCCCATATAATGAACACACACACTCCTCATAATTAA [CACACA_site628]	10.2
TACGTATGCCTGTGATGTACATATATATATACATAC [XGTACX_site4728]	9.36
AAAAACAAAAAAGAAGCACACATATATATATATATA [CACACA_site8779]	9.6
TATATATATACCAACACACATACATATATATATATA [CACACA_site1795]	9.46
TTACCATAAGTATGTGGTACACTTTAAATGAAGATA [XGTACX_site6972]	8.88
TAAAGTATTACAACCACACACACACCGATATATTAT [CACACA_site9382]	9.99
AACTTGTATATATACACACACACACTATCTTTTTTT [CACACA_site8601]	10.2
AAGTGTCAAAGTTACACACACAAACTTGTCATTTTT [CACACA_site837]	9.75
ATAAATACATATAAAAGTACACACACACACATATAT [XGTACX_site1744]	10.4
AAAAAAAAAAAACACACACACAAAAAAAAATATATA [CACACA_site1105]	10.1
CAAAAATAAAAGAAATGTACAAAAAATAATAAAAAA [XGTACX_site6597]	9.43
TATACTCAGAAACACACACACACACCCAAAAAAAAA [CACACA_site4434]	9.97

Sequence	gcPBM binding intensity (ln)
AAAAAAAAAAGAATAGCACACACACCGATATAAATA [CACACA_site8111]	10.1
AAAAAAAAAAAAAACACACACACAAATACAAATACA [CACACA_site414]	10.1
ATATAAATATTAATTACACACAAAAAAAAAAAAAAA [CACACA_site6671]	9.35
TCATAATGAAAACAAGCACACATACATAAAATAAAA [CACACA_site9069]	9.7
TTTTTATTATAAGGTCGTACAATTGTAATTATTGTA [XGTACX_site1413]	9.23
ATAAATAAATAAAAGCGTACATATATATAAAATATA [XGTACX_site8107]	9.39
ACATCAAGCAGACACACACACACACCCACCCACCGA [CACACA_site371]	10.2
CAAACAAACGGACACACACACACACCCAAAAATGAT [CACACA_site5363]	10.1
TACATATACAGACACACACACACACCCCCACAAAAA [CACACA_site495]	10.3
AAGATAAAATAATAAAGTACACATATAAATTGAAAA [XGTACX_site2113]	9.42
CATATAAAAAGACACACACACACATATATATATATA [CACACA_site940]	10
TATTTTTAATAAAAACGTACGGAATACAAAAAAAAT [XGTACX_site3477]	9.4
CAAAGAGAAATAAACACACACAAAATAAAGAAAAAA [CACACA_site2245]	9.74
GTATAATATGAACACACACACACACGCAAAAAAAAA [CACACA_site7036]	10.1
ATTTAACATATAAAATGTACATATATATATATATTT [XGTACX_site2525]	9.25
AATCAAAACATTAAAAAGAAAAAATATATATATATA [CACACA_negctrl_site366]	9.03
CATAATATGACATACACACACAAAAAAAAAAAAATA [CACACA_site1285]	9.91
TATATAAATATACACCCACACACATATATATATATA [CACACA_site9247]	9.63
ATATATTATATAAAAAGTACTAAAATAGTAAGATGT [XGTACX_site7493]	9.65
TGGTAATACACATACACACACACATACACATATATA [CACACA_site7312]	10.2
TAAACACCCATATAAACACACATATAAACACCCATA [CACACA_site5382]	9.84
TATATATATATAATAGTGCATAAATAAATATATAAA	9.28
